Shiga inhibitor: A qHTS for Small Molecule Inhibitors of Shiga Toxin; Vero cells, Shiga toxin protein synthesis inhibition reporter; AID 2315, 2010; hit rate 9.2% among 290,000; inhibition, % at 38.7 µM; in the data active means inhibition mostly above about 28%, no sharp cut-off; inactive means mostly below about 43%; further: 0% is about no effect
AmpC inh no detg: qHTS Inhibitors of AmpC Beta-Lactamase (assay without detergent); AmpC nitrocefin hydrolysis, absorbance 480 nm, 0.0001% Triton; Potency, µM (doses to about 57.1 µM), for inactives: at the highest dose activity change, negative = inhibition, most hits filed as inhibitors; hit rate 0.52% among 330,000;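 further: potency means the concentration at half of the fitted maximal effect; plate controls were no compound for no effect and no enzyme for full effect; nearly all actives have a fitted effect of over 20% in size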
Target sequence (P00811 whole entry, looked up): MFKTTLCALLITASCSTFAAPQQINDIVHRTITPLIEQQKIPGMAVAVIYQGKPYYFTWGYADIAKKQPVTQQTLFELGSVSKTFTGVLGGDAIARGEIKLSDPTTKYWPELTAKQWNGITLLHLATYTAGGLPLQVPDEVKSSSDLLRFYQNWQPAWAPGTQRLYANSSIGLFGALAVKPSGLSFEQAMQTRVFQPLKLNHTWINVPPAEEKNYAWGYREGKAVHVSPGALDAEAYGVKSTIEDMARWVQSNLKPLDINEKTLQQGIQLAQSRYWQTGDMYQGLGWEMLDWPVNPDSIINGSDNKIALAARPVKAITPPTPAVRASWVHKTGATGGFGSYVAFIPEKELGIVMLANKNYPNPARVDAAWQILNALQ
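AmpC (5.3 nM in the dispensed reagent) in 20 mM phosphate pH 7.0 with 0.01% (detergent screen) or 0.0001% Triton X-100 was preincubated with compounds for 15 min at room temperature. Nitrocefin was then added from an 800 uM solution, and hydrolysis was followed at 480 nm.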
SARS PLP yeast: qHTS of Yeast-based Assay for SARS-CoV PLP. Potency, µM (titrated, usually from 32.9 µM), inactives show top-dose activity, positive = growth rescue, usual class: activators. S. cerevisiae expressing SARS-CoV PLpro, growth rescue. hit rate 0.19% among 330,000; calls by dose curve; further: potency means the concentration at half of the fitted maximal effect; 0% is about no effect; nearly all actives have a fitted effect of over 55% in size
CHX counter: Cycloheximide Counterscreen for Small Molecule Inhibitors of Shiga Toxin. cell reporter, cycloheximide protein synthesis inhibition counterscreen. max response, %. hit rate 12% among 300,000; in the data active means max response mostly above about 13%, no sharp cut-off; inactive means mostly below about 14%; further: read at 38.3 µM for the half of the compounds with a filed dose; 0% is about no effect
AMA1 RON2 block: qHTS for Inhibitors of AMA1-RON; Towards Development of Antimalarial Drug Lead: Primary Screen; AlphaScreen AMA1-biotinylated RON2 peptide binding; Potency, µM (series often up to 58.2 µM), for the others: at the highest dose activity change, negative = inhibition, most hits filed as inhibitors; hit rate 0.2% among 360,000; AID 720542, 2013;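 further: potency means the concentration at half of the fitted maximal effect; 0% = vehicle wells and -100% = peptide control; nearly all actives have a fitted effect of over 45% in size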
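AMA1 (3D7) with his tag at 25 nM final met compounds first, then biotinylated RON2 peptide at 25 nM; detection used donor plus acceptor beads, 10 µg/mL apiece, read by AlphaScreen after 30 min at room temperature.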
AmpC detergent: qHTS Inhibitors of AmpC Beta-Lactamase (assay with detergent); AID 485294, 2010; Potency, µM (doses to about 114 µM), inactives show at the highest dose activity change, negative = inhibition, most hits filed as inhibitors; AmpC hydrolysis of nitrocefin, absorbance 480 nm, 0.01% Triton; hit rate 0.041% among 370,000; P00811;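 further: potency means the concentration at half of the fitted maximal effect; 0% = no-compound wells and -100% = no-enzyme wells; nearly all actives have a fitted effect of over 25% in size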
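AmpC (5.3 nM in the dispensed reagent) in 20 mM phosphate pH 7.0 with 0.01% (detergent screen) or 0.0001% Triton X-100 was preincubated with compounds for 15 min at room temperature. Nitrocefin was then added from an 800 uM solution, and hydrolysis was followed at 480 nm.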
* = called active by the depositor; [ ] = dose if it differs, or a comment. This excerpt belongs to a sample that is enriched for hits. Unless noted, the call rests on the fitted dose curve; in most records, active means well fitted curve in the direction sought with a large enough effect; inconclusive means small, poorly fitted or top-dose-only effect, or another doubt; inactive means no such curve, though single readings can be large; an effect the other way counts as inactive or inconclusive.

How did Oc1ccc(-c2csc(-c3c[nH]c4ccccc34)n2)c(O)c1 do in these assays?
Shiga inhibitor: 60*; AmpC inh no detg: -27%; SARS PLP yeast: -43%; CHX counter: 70*; AMA1 RON2 block: 2%[11.6 µM]; AmpC detergent: -8%

Results for COc1ccc(-c2cc(NC=O)c3ncc(-c4cccc(C(=O)NCCN(C)C)c4)n3c2)cn1 ?
AMA1 RON2 block: 43%

How did O=S(=O)(c1cc(Cl)ccc1Br)N1CCOCC1 do in these assays?
Shiga inhibitor: -3; AmpC inh no detg: -7%; SARS PLP yeast: 2%; CHX counter: -1; AMA1 RON2 block: 21%; AmpC detergent: inconclusive

Results for O=C(COC(=O)Cc1ccccc1F)Nc1ccc2c(c1)OCO2 ?
Shiga inhibitor: -5; AmpC inh no detg: -49%; SARS PLP yeast: -6%; CHX counter: 6; AMA1 RON2 block: -3%; AmpC detergent: -2%

Results for CNC(=O)Oc1ccc2c(c1)C(=O)c1ccccc1CO2 ?
Shiga inhibitor: 62; AmpC inh no detg: -24%; SARS PLP yeast: -22%; CHX counter: 16*; AMA1 RON2 block: -10%; AmpC detergent: inconclusive

Results for CN1CCN(/N=C/c2nc(-c3ccccc3Cl)n3ccccc23)CC1 ?
Shiga inhibitor: -12; AmpC inh no detg: 28%; SARS PLP yeast: 1%; CHX counter: -2; AMA1 RON2 block: -5%[2.32 µM]; AmpC detergent: -11%

Results for CCCCc1ccc(-c2nc(NC(=O)C3C4CCC(O4)C3C(=O)O)sc2C)cc1 (stereo not given) ?
Shiga inhibitor: 58*; AmpC inh no detg: -38%; SARS PLP yeast: -29%; CHX counter: 44*; AmpC detergent: -5%

What do the screens show for `Cc1ccc(C(=O)N/N=C\c2cccs2)cn1`?
Shiga inhibitor: 82*; AmpC inh no detg: -17%; SARS PLP yeast: 0%; CHX counter: 25*; AMA1 RON2 block: 29%; AmpC detergent: -14%

What do the screens show for `Cc1ccc(Nc2nc(N)nc(CC#N)n2)cc1`?
Shiga inhibitor: 46*; AmpC inh no detg: -34%; SARS PLP yeast: 4%; CHX counter: 35*; AMA1 RON2 block: 33%; AmpC detergent: 1%

Results for CC1CCN(C(=O)CNC(=O)Cc2ccccc2)CC1 ?
Shiga inhibitor: 30*; AmpC inh no detg: -6%; SARS PLP yeast: -2%; CHX counter: 23*; AMA1 RON2 block: 2%; AmpC detergent: -1%

What do the screens show for `CCCCNC(=S)N(C)/N=C/c1ccc(OCC(=O)Nc2c(C)cc(C)cc2C)c(OC)c1`?
Shiga inhibitor: -16; AmpC inh no detg: 16%; SARS PLP yeast: -2%; CHX counter: -1; AMA1 RON2 block: 0%; AmpC detergent: -8%

What do the screens show for `CCOc1ccc(NC(=O)CCN2CCN(S(=O)(=O)c3cc(Cl)ccc3OC)CC2)cc1`?
Shiga inhibitor: -2; AmpC inh no detg: 166%; SARS PLP yeast: 0%; CHX counter: -2; AMA1 RON2 block: 5%; AmpC detergent: 2%

How did O=C(COc1ccc2cc(Br)ccc2c1)N1CCOCC1 do in these assays?
AmpC inh no detg: 51%; SARS PLP yeast: -7%; AMA1 RON2 block: -6%

What do the screens show for `CCOC(=O)C1CCN(C(=O)Nc2ccc(OC(F)(F)F)cc2)CC1`?
Shiga inhibitor: 63; AmpC inh no detg: -2%; SARS PLP yeast: 0%; CHX counter: 34*; AMA1 RON2 block: 9%; AmpC detergent: 1%

Results for CCc1cc(C(=O)N2CCCC(CNC(=O)c3ccc(-c4ccccc4)cc3)C2)no1 (stereo not given) ?
Shiga inhibitor: 15; AmpC inh no detg: 101%; SARS PLP yeast: -1%; CHX counter: 14*; AMA1 RON2 block: -4%; AmpC detergent: 6%

Results for NNC(=O)c1cccc(COc2ccc(Br)cc2)c1 ?
Shiga inhibitor: 149*; AmpC inh no detg: -5%; SARS PLP yeast: -30%; CHX counter: 68*; AMA1 RON2 block: 22%; AmpC detergent: 1%
